Data reported in PubChem BioAssay (EPA / NIEHS).
Inconclusive results are not listed. Active and inactive are the calls of the source. Rule for the calls: active = hit-call score of the fitted dose curve at least 0.9, where 1 is the maximum; inconclusive = response in the unintended direction; inactive = score below 0.9.

target: human Adrenergic, Alpha 2A Receptor (Adra2A), ADRA2A (gene 150) (UniProt P08913); test: NVS_GPCR_hAdra2A: NovaScreen (NVS) G Protein-Coupled Receptor Assay for human Adrenergic, Alpha 2A Receptor (Adra2A) (AID 2283257)
Experimental: NVS_GPCR_hAdra2A is a biochemical, single-readout assay that uses extracted gene-proteins from HT29 in a cell-free assay. Measurements were taken 1 hour after chemical dosing in a 48-well plate.NVS_GPCR_hAdra2A is one of one assay component(s) measured or calculated from the NVS_GPCR_hAdra2A assay. It is designed to make measurements of radioligand binding, a form of binding reporter, as detected with scintillation counting signals by Filter-based radiodetection technology.Data from the assay component NVS_GPCR_hAdra2A was analyzed into 1 assay endpoint. This assay endpoint, NVS_GPCR_hAdra2A, was analyzed in the positive analysis fitting direction relative to DMSO as the negative control and baseline of activity. Using a type of binding reporter, loss-of-signal activity can be used to understand changes in the binding as they relate to the gene ADRA2A. Furthermore, this assay endpoint can be referred to as a primary readout, because the performed assay has only produced 1 assay endpoint. To generalize the intended target to other relatable targets, this assay endpoint is annotated to the gpcr intended target family, where the subfamily is rhodopsin-like receptor.
Binding assays used specific radioligands (tritiated, iodinated) with non-radioactive competitive displacement ligands in agonist or antagonist protocols (as indicated) and various reference compounds and inhibitors to titrate specific binding to receptors and transporters. Most enzyme assays (CYPs, kinases, phosphatases, proteases, HDACs) used recombinant protein and specific substrates (fluorescence mostly, some colorimetric and radioactive) and inhibitors, followed by a biochemical separation of substrate and product. All assays for the biochemical HTS were initially run in duplicate at a single concentration (10 uM for CYP450 assays and 25 uM for all others). […] Each assay was run with positive and negative controls, and concurrent controls on every plate. The follow-up (secondary) screen tested active chemical-pairs in concentration series, as well as a few additional assays not tested in the primary screen, some selected negative inactives, and several cases re-run in the concentration series for confirmatory purposes.

Sequence of human Adrenergic, Alpha 2A Receptor (Adra2A), ADRA2A (gene 150) (P08913 whole entry, looked up): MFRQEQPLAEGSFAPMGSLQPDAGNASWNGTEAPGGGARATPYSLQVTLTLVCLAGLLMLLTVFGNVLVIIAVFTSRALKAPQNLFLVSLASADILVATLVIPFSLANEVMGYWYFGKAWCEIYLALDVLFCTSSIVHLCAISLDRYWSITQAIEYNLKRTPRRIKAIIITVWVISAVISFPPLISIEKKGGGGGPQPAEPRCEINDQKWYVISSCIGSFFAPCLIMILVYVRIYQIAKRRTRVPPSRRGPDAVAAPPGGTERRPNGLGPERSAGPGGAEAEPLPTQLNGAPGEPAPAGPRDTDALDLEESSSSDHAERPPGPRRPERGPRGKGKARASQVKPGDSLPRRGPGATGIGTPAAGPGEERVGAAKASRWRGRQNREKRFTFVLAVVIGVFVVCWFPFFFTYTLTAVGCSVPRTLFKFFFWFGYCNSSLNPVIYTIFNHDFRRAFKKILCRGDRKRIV

Question: `Cc1occc1C(=O)Nc1ccc(C(=O)N2CCC(F)(F)/C(=C\C(=O)N3CCC(N4CCCCC4)CC3)c3ccccc32)cc1` was tested. Which AC50 did it give?
Answer: 3.18 µM (active)

Question: For `CCOC(=O)O[C@H](C)OC(=O)c1ccc2c(c1)cc(C(=O)NC1CCN(C(C)C)CC1)n2Cc1cc(-c2ccc(Cl)s2)on1`, which AC50 is on record?
Answer: 6.3 µM (active)

Question: Which AC50 does the source give for `CN(C)C(=O)C1(N2CCCCC2)CCN(CC[C@@]2(c3ccc(Cl)c(Cl)c3)CN(C(=O)c3ccccc3)CCO2)CC1` here?
Answer: 35.6 µM (active)

Question: For `Clc1cc(Cl)c2c(c1)N=C1CCCCCN1C2`, which AC50 is on record?
Answer: 2.99 µM (active)

Question: `COc1cc(C(=O)NC2CCN(C)CC2)ccc1Nc1ncc2c(n1)N(C1CCCC1)CC(F)(F)C(=O)N2C` was tested. Which AC50 did it give?
Answer: 14 µM (active)

Question: How did the AC50 turn out when `CN(C)c1ccc(C(=C2C=CC(=[N+](C)C)C=C2)c2ccc(N(C)C)cc2)cc1` was run?
Answer: 2.59 µM (active)

Question: How did the AC50 turn out when `O=C1c2ccccc2C(=O)N1CCc1noc(-c2ccc(CN3CCCCCC3)s2)n1` was run?
Answer: 0.861 µM (active)

Question: How did the AC50 turn out when `COc1ccc2cc(S(=O)(=O)N[C@H](CC(=O)N[C@H](Cc3ccc(CN4[C@H](C)CCC[C@@H]4C)cc3)C(=O)N(C)C(C)C)c3ccc4c(c3)OCO4)ccc2c1` was run?
Answer: 18.8 µM (active)

Question: With `CCN(Cc1cccnc1)C(=O)c1cccc(Cl)c1[C@]1(C)C(=O)N(Cc2ccc(OC)cc2OC)c2ccc(Cl)cc21` as the compound, how does the outcome read?
Answer: inactive

Question: How did the AC50 turn out when `NCc1cccc(C2CCN(C(=O)c3ccc(C#Cc4ccccc4F)o3)CC2)c1` was run?
Answer: 25 µM (active)
